Test results from PubChem BioAssay (NCATS).
Inconclusive results are not listed. Entries that show only a call come without a potency. Values without a mark were called inactive. The source made the active and inactive calls. The call rests on the fitted dose curve; in most records, active means well fitted inhibition curve with a large enough effect; inconclusive means small, poorly fitted or top-dose-only effect; inactive means flat fitted curve, though single readings scatter.

Target: Calcium and integrin-binding protein 1 (Homo sapiens) (UniProt Q99828)
Assay: Primary qHTS for Identification of Calcium Integrin Binding Protein 1 (CIB1) Competitor (AID 1508620);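 further: GST tagged CIB1 binding a fluorescein labelled alphaIIb integrin peptide tracer; top concentration of the series differs between compounds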
Outline: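 CIB1-GST (1 uM final) and compound incubated 15 min at room temperature before adding FITC-alphaIIb peptide tracer (100 nM final). Competition for binding read by fluorescence polarization (ex 480, em 540) after another 15 min at room temperature.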

Calcium and integrin-binding protein 1 (Homo sapiens), sequence (Q99828 whole entry, looked up): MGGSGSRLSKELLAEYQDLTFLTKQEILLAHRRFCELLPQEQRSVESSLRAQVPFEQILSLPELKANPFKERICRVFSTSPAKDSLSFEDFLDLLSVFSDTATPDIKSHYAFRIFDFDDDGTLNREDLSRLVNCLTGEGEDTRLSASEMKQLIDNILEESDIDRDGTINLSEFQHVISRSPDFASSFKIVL

| Compound | Potency | activity change, negative = inhibition |
| --- | --- | --- |
| NC(=O)c1ccc(OCC2NC(=O)C3CCCN3C2=O)cc1 (stereo not given) | inactive | – |
| O=C(CCO[C@@H]1O[C@H](CO)[C@@H](O)[C@H](O)[C@H]1O)c1ccc(O)cc1 | inactive | – |
| CC1CCC23COC(=O)C2=CC(O)CC3C1(C)CCC1=CC(=O)OC1O (stereo not given) | inactive | – |
| CC1(C)CC2C3=CCC4C5(C)CCC(OC6OC(C(=O)O)C(O)C(O)C6OC6OC(CO)C(O)C(O)C6OC6OC(CO)C(O)C(O)C6O)C(C)(CO)C5CCC4(C)C3(C)CCC2(C)C(OC2OCC(O)C(OC3OC(CO)C(O)C(O)C3O)C2O)C1O (stereo not given) | – | -16.4% [at 12.4 µM] |
| C=C1C2(CCC(=O)OC2(C)C)CC(OC(=O)/C(C)=C/C)C2(C)C13OC14C(=O)OC(C)(C(=O)C12C(=O)OC4C)C3OC(C)=O (stereo not given) | inactive | – |
| CC1(C)C[C@H]2C3=CCC4[C@@]5(C)CC[C@H](O[C@H]6O[C@H](C(=O)O)[C@@H](O)[C@H](O)[C@H]6O[C@H]6O[C@H](CO)[C@@H](O)[C@H](O)[C@H]6O[C@@H]6O[C@H](CO)[C@@H](O)[C@H](O)[C@H]6O)[C@](C)(CO)C5CC[C@@]4(C)[C@]3(C)CC[C@@]2(C)[C@H](O[C@@H]2OC[C@H](O)[C@H](OC3O[C@H](CO)[C@@H](O)[C@H](O)[C@H]3O)[C@H]2O)[C@@H]1O (stereo not given in full) | – | -7.85% [at 12.4 µM] |
| C=CC1(C)C=C2C(=O)CC3C(C)(C)CCCC3(C(=O)O)C2(O)CC1 (stereo not given) | inactive | – |
| C/C=C(\C)C(=O)OC[C@H]1O[C@H](O[C@H]2O[C@H](CO)[C@@H](OC(=O)/C(C)=C/C)[C@H](O)[C@H]2O[C@@H]2O[C@H](CO)[C@@H](O)[C@H](O)[C@H]2O)[C@H](O[C@@H]2O[C@H](CO)[C@@H](O)[C@H](O)[C@H]2O)[C@@H](O)[C@@H]1O | inactive | – |
| COc1c(OC2OC(CO)C(O)C(O)C2O)ccc(O)c1C(=O)OCc1ccccc1O[C@@H]1O[C@H](CO)[C@@H](O)[C@H](O)[C@H]1O (stereo not given in full) | inactive | – |
| C#C[C@]1(O)CC[C@H]2[C@@H]3CCC4=C/C(=N/O)CC[C@@H]4[C@H]3CC[C@@]21CC | inactive | – |
| CC1C/C=C/C=C\CCCCC(O)C/C=C/C(=O)O1 (stereo not given) | inactive | – |
| CC1CCC2(C(=O)OC3OC(CO)C(O)C(O)C3O)CCC3(C)C(=CCC4C5(C)CC(O)C(O)C(C)(C(=O)O)C5CCC43C)C2C1(C)O (stereo not given) | inactive | – |
| CC(CCC1C(C(=O)O)=CC(=O)CC1(C)C)O[C@@H]1O[C@H](CO)[C@@H](O)[C@H](O)[C@H]1O (stereo not given in full) | inactive | – |
| CC1=C2C(=O)C=C(CO)[C@@H]2[C@H]2OC(=O)[C@H](C)[C@@H]2[C@@H](O)C1 | inactive | – |
| COC12CC3C(C(C)C1=CC(=O)O2)C(O)C(OC(C)=O)C1C(C)(C)C(OC(C)=O)CCC31C (stereo not given) | inactive | – |
| O=C1[C@H](O[C@@H]2O[C@H](CO)[C@@H](O)[C@H](O)[C@H]2O)Oc2ccccc2N1O | inactive | – |
| C[C@@H]1O[C@@H](O[C@H]2[C@H](OC(=O)[C@]34CCC(C)(C)C[C@H]3C3=CCC5[C@@]6(C)CC[C@H](O[C@@H]7O[C@H](CO[C@@H]8OC[C@H](O)[C@H](O)[C@H]8O)[C@@H](O)[C@H](O)[C@H]7O)C(C)(C)C6CC[C@@]5(C)[C@]3(C)C[C@H]4O)OC[C@@H](O)[C@@H]2O)[C@H](O)[C@H](O)[C@H]1O[C@@H]1OC[C@H](O)[C@H](O[C@@H]2OC[C@@H](O)[C@H](O)[C@H]2O)[C@H]1O (stereo not given in full) | – | 0.282% [at 12.4 µM] |
| CC1(CCC(=O)O)C(=O)C=CC23CC4CC(OC4(C)C2O)C13 (stereo not given) | inactive | – |
| O=C(O)Cc1nn(Cc2nc3cc(C(F)(F)F)ccc3s2)c(=O)c2nccnc12 | inactive | – |
| COC(=O)C1=CO[C@@H](O[C@@H]2O[C@H](CO)[C@@H](O)[C@H](O)[C@H]2O)[C@@H]2[C@@](C)(O)[C@@H](O)C[C@]12O | inactive | – |
| C=C1CC2[C@]3(C)C(=C(O)C(=O)[C@@]2(C)[C@]2(C(=O)OC)C(=O)C(C)OC(=O)[C@@]12C)C(C)(C)C(=O)CC3O (stereo not given in full) | inactive | – |
| N[C@H]1C[C@H]1c1ccc(-c2cccc(O)c2)cc1 | inactive | – |
| CC[C@H](C)/C=C(C)/C=C/C(=O)Cc1cc(O)c(C)c(O)c1C=O | inactive | – |
| C=C(C)C1CC2(CO)C(=CC1=O)CCC(O)C2C (stereo not given) | inactive | – |
| C=C1CC[C@H]2[C@@H](/C=C(\C)C(=O)[C@@]3(OC(C)=O)C[C@H](C)[C@H](OC(C)=O)[C@@H]3[C@H]1OC(C)=O)C2(C)C | inactive | – |
